Results on 40 compounds are retold here after PubChem BioAssay (NCI).

Molecules are shown by their SMILES. The panel holds about 83,000 compounds, 20% with a hit somewhere; the sample as a whole holds those more often.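 Method: cells in 96-well plates; compound added at one concentration; 48 h incubation; percent growth measured; values under 10 scored active.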 Values without a mark were called inactive. The source made the active and inactive calls.

This experiment deals with MDA-MB-468 breast. In words: NCI-60 one-dose screen, 48 h (100 = growth as untreated, 0 = no growth, -100 = all killed). Particulars: 10 µM unless noted.
On to `CSc1ccc(C(=O)C[n+]2cccc(C)c2)cc1`, for which the growth is 91.1%.
As to `O=S(=O)(NCCCNc1nccc(-n2cnc3ccccc32)n1)c1ccc(F)cc1`, the growth is 50.2%.
`COc1cc(/C=C/C(=O)c2c(C)oc3nc[nH]c(=O)c23)cc(OC)c1OC`: the growth was 64.3%.
In the case of `CC(=O)Nc1ccc(S(=O)(=O)N2C(=O)CCC2C(=O)Nc2ccc(Br)cc2)cc1` (stereo not given), the growth is 20.6%.
For `Cc1cc(C)c(-c2c(C)cc(C)cc2CBr)c(CBr)c1`, the growth is 45.1%.
Take `CC[N+](CC)=c1cc2oc3cc(N(C)C)ccc3nc-2cc1C`: the growth was -14% (active).
As for `O=c1[nH][n+](-c2ccc(Cl)cc2)no1`, the growth was 93.2%.
Consider `COc1ccc(Cn2nc3c(c2-c2cc(OC)c(OC)c(OC)c2)-c2oncc2CC3)cc1`, for which the growth was 27.8%.
As to `Nc1ccn([C@@H]2O[C@H](COP(=O)(O)O[C@@H]3C[C@H](n4cc(F)c(=O)[nH]c4=O)O[C@@H]3COP(=O)(O)O[C@@H]3C[C@H](n4cc(F)c(=O)[nH]c4=O)O[C@@H]3COP(=O)(O)O[C@@H]3C[C@H](n4cc(F)c(=O)[nH]c4=O)O[C@@H]3COP(=O)(O)O[C@@H]3C[C@H](n4cc(F)c(=O)[nH]c4=O)O[C@@H]3COP(=O)(O)O[C@@H]3C[C@H](n4cc(F)c(=O)[nH]c4=O)O[C@@H]3COP(=O)(O)O[C@@H]3C[C@H](n4cc(F)c(=O)[nH]c4=O)O[C@@H]3COP(=O)(O)O[C@@H]3C[C@H](n4cc(F)c(=O)[nH]c4=O)O[C@@H]3COP(=O)(O)O[C@@H]3C[C@H](n4cc(F)c(=O)[nH]c4=O)O[C@@H]3COP(=O)(O)O[C@@H]3C[C@H](n4cc(F)c(=O)[nH]c4=O)O[C@@H]3COP(=O)(O)O[C@@H]3C[C@H](n4cc(F)c(=O)[nH]c4=O)O[C@@H]3COP(=O)(O)OCCOCCOCCOCCOCCOCCO)[C@H](O)C2O)c(=O)n1` (stereo not given in full), the growth is 77%.
`CC(=O)Nc1ccc(/C=C2\SC(=S)N(/C=C(\C(C)=O)C(N)=O)C2=O)cc1`: the growth was 108%.
Take `[B-][N+](CC)(CC)c1ccccc1`: the growth was 104%.
Consider `CCn1nc(-c2ccc(C(=O)OC)cc2)nc2c(=O)n(C)c(=O)nc1-2`, for which the growth is 82%.
For `COc1ccc(-c2cc(-c3ccc(Nc4ccnc5cc(Cl)ccc45)cc3)nc(N3CCOCC3)n2)cc1`, the growth was 42.1%.
Turning to `Cc1ccc(N=c2nc3sc4c(C)ccc(C)c4n3c(N)c2C#N)cc1`, the growth is 115%.
Consider `CCN(CC)CCOc1ccc(C2=C(c3ccccc3)CCc3cc(OC)ccc32)cc1`, for which the growth was -44.2% (active).
On to `Cc1ncc(CO)c(C(=O)O)c1O`, for which the growth is 108%.
For `COc1ccc(-c2nn(-c3cccc(Cl)c3)cc2-c2cc(-c3ccc(Br)cc3)nc(N)n2)cc1`, the growth was 95%.
As for `COc1cc2c(c(OC)c1OC)-c1ccc(NNC(N)=S)c(=O)cc1[C@@H](NC(C)=O)CC2`, the growth was -14.2% (active).
As for `COC1C(O)CC(OC2CC(OC3CC(O[C@@H]4C(=O)c5c(cc6cc(OC7CC(OC8CC(O)C(O)C(C)O8)C(O)C(C)O7)c(C)c(O)c6c5O)CC4[C@H](OC)C(=O)C(C)=O)OC(C)C3O)OC(C)C2O)OC1C` (stereo not given in full), the figure is -64.7% (active); as for `Nc1nc(N)c(-c2ccc(Cl)cc2)c(/C=C/c2ccc([N+](=O)[O-])cc2)n1`, 64.7%.
In the case of `COC(=O)c1c2c(c(C)[n+]([O-])c1C)C(=O)C=C(NCc1ccc(F)cc1)C2=O`, the growth is -67% (active).
Regarding `COC(=O)/C(=C\c1c(C)[nH]c2ccccc12)S(=O)(=O)c1ccccc1`, the growth was 23.4%.
For `CCN1CCN(CC(=O)Nc2nc3ccc(NCc4ccc(C)cc4)cc3s2)CC1`, the growth was 68.2%.
As for `CCN(C(=O)c1cc2ncccc2[nH]1)[C@H]1CCC[C@@H](NCc2cccc(F)c2)C1`, the figure is 107%; as for `COc1cc(C2CC(=O)c3c(C)nn(-c4nc5ccccc5[nH]4)c3C2)cc(OC)c1OC` (stereo not given), 82%.
With `CCOC(=O)/C=C1\S/C(=N\Nc2cc(=O)[nH]c3ccccc23)N(c2ccccc2)C1=O`, the growth was 105%.
With `O=C(NCCNCCO)c1cc([N+](=O)[O-])cc([N+](=O)[O-])c1O`, the growth is 103%.
On to `CN1CCN(c2ccc(Nc3nc(NCCCNS(=O)(=O)c4cccc5ccccc45)c4sccc4n3)cc2)CC1`, for which the growth is -70.5% (active).
Consider `O=c1c2cc(F)ccc2sc2c(NCCN3CCCCC3)nc3ccccc3c12`, for which the growth is 6.41% (active).
As for `COc1ccc2c(c1)C(c1cc(OC)c3c(c1)OCO3)C1=C(COC1=O)N2` (stereo not given), the figure is -14.4% (active).
`Cn1cc(-c2csc(-c3cn(CCCN4CCCCC4)c4ccc(Br)cc34)n2)c2cccnc21`: the growth is 15.2%.
As for `CCOC(=O)c1c(C)nc2ccccc2c1/C=C/c1cccs1`, the figure is -2.39% (active); as for `COc1cc(CCC[P+](c2ccccc2)(c2ccccc2)c2ccccc2)c(OC)c2c1OCO2`, -25.3% (active); as for `COc1cc(CNC(=O)/C=C/c2ccccc2)ccc1OCC(=O)NO`, 92.5%.
As to `COc1cc(/C=C2\C(=O)Nc3ccc(N(C)C)cc32)cc(OC)c1OC`, the growth is -2.28% (active).
`COc1cc(C(C)(C)C)cc(OC)c1C(O)(c1c(OC)cc(C(C)(C)C)cc1OC)c1c(OC)cc(C(C)(C)C)cc1OC`: the growth is -88.3% (active).
For `COc1ccccc1-n1c(-c2ccc(O)cc2C)cn2c3c(=O)[nH]c(=O)n(C)c3nc12`, the growth is 88.6%.
Regarding `Cc1cc(Nc2nc(N3CCN(C)CC3)nc3ccccc23)n[nH]1`, the growth is 90%.
In the case of `CCCCCCCCCCCCCCCCC(=O)O`, the growth is 102%.
As for `COC(=O)C1(C)CCC[C@]2(C)[C@H]3C[C@H]4C(C(C)C)=C[C@]3(CC[C@@H]12)[C@H]1[C@@H]4[C@@H](OC(=O)c2ccco2)CC[C@@H]1OC(=O)c1ccco1` (stereo not given in full), the figure is 102%.
